Measured values published in PubChem BioAssay (Tox21).
Records with an inconclusive call do not appear. Activity calls are given as the source filed them. Unless noted, the call rests on the fitted dose curve; in most records, active means well fitted curve in the direction sought with a large enough effect in the repeat runs; inconclusive means weak or mixed curves; inactive means no such curve, though single readings can be large; an effect the other way counts as inactive or inconclusive.

Experiments:
[1] = biological target: Aryl hydrocarbon receptor (Homo sapiens) (UniProt P35869); experiment: qHTS assay to identify small molecule that activate the aryl hydrocarbon receptor (AhR) signaling pathway (AID 743085);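 further: HG2L7.5c1 human HepG2 liver cells with stably integrated DRE-driven firefly reporter; series mostly up to about 70 µM; nearly all actives have a fitted effect of over 15% in size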
Procedure, shortened: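 AhR agonist activity is inferred from enhanced light output of a DRE-controlled firefly luciferase reporter in HepG2 cells, measured with ONE-Glo following 24 h treatment at 37C.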

[2] = qHTS assay to identify small molecule that activate the aryl hydrocarbon receptor (AhR) signaling pathway - cell viability counter screen (AID 743086);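 further: HepG2 liver cells carrying the AhR DRE luciferase reporter; series mostly up to about 70 µM; nearly all actives have a fitted effect of over 45% in size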
Procedure, shortened: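 Cytotoxicity counter screen: CellTiter-Fluor signal (30 min, 37 C) in 4000 HepG2 cells/well carrying the DRE-luciferase reporter, following 24 h compound exposure at 37 C.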

[3] = biological target: Peroxisome proliferator-activated receptor gamma (Homo sapiens) (UniProt P37231); experiment: qHTS assay to identify small molecule agonists of the peroxisome proliferator-activated receptor gamma (PPARg) signaling pathway (AID 743094; active means well fitted activation curve with a large enough effect in the signal ratio in the repeat runs, not every such curve was filed as active; the % refers to the signal ratio)
Procedure, shortened: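 Agonist activity was taken from a beta-lactamase reporter (FRET substrate, 1 h at room temperature) in HEK293H cells carrying a PPARg UAS-bla construct. Compounds in DMSO were incubated 17 h at 37C after a 5 h cell pre-incubation.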

[4] = qHTS assay to identify small molecule antagonists of the peroxisome proliferator-activated receptor gamma (PPARg) signaling pathway - cell viability counter screen (AID 743194); further: nearly all actives have a fitted effect of over 55% in size
Procedure, shortened: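 Viability was measured as CellTiter-Glo luminescence in GeneBLAzer PPARg UAS-bla HEK293H cells. These cells had been exposed 17 h at 37 C to compounds together with rosiglitazone at 50 nM final, with the beta-lactamase readout taken in the same wells.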

[5] = qHTS assay for small molecule agonists of the antioxidant response element (ARE) signaling pathway - cell viability counter screen (AID 743203; calls by dose curve; further: nearly all actives have a fitted effect of over 55% in size)
Procedure, shortened: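 Viability counter screen: CellTiter-Glo luminescence, read after 30 min at room temperature, in ARE-bla HepG2 wells. Compound exposure lasted 16 h at 37C/5% CO2, following a 5 h pre-incubation of the cells after plating.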

[6] = qHTS assay for small molecule activators of the heat shock response signaling pathway (AID 743210; active means well fitted activation curve with a large enough effect in the signal ratio in the repeat runs, with a control signal flat, not every such curve was filed as active; the % refers to the signal ratio; further: series mostly up to about 63 µM)
Procedure, shortened: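 Compound exposure lasted 5 h at 37 C in HeLa cells carrying a heat-shock-element-driven beta-lactamase reporter. Read-out: fluorescence intensity after 2.5 h room-temperature loading with LiveBLAzer B/G FRET substrate.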

[7] = qHTS assay to identify small molecule agonists of the peroxisome proliferator-activated receptor delta (PPARd) signaling pathway - cell viability counter screen (AID 743211); further: nearly all actives have a fitted effect of over 55% in size
Procedure, shortened: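 qHTS cell viability: PPARd-bla HEK293H; 17 h cpd, 37C; CellTiter-Glo, luminescence at 30 min RT.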

[8] = biological target: Peroxisome proliferator-activated receptor delta (Homo sapiens) (UniProt Q03181); experiment: qHTS assay to identify small molecule agonists of the peroxisome proliferator-activated receptor delta (PPARd) signaling pathway (AID 743212; calls by dose curve;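 further: HEK293H cells with PPARd UAS beta-lactamase reporter GeneBLAzer system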)
Procedure, shortened: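 Beta-lactamase reporter readout: a ratiometric FRET signal from the LiveBLAzer substrate after 2 h at room temperature. Compound exposure at 37 °C in PPARδ-bla HEK293H cells driven by an upstream activator sequence.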

[9] = qHTS assay to identify small molecule antagonists of the peroxisome proliferator-activated receptor delta (PPARd) signaling pathway - cell viability counter screen (AID 743213); further: nearly all actives have a fitted effect of over 50% in size
Procedure, shortened: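 Viability counter-screen, qHTS format: PPARd-bla HEK293H, L165041 300 nM final, 17 h compound exposure at 37 C, CellTiter-Glo luminescence after 30 min RT.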

[10] = biological target: Bile acid receptor (Homo sapiens) (UniProt Q96RI1); experiment: qHTS assay to identify small molecule antagonists of the farnesoid-X-receptor (FXR) signaling pathway (AID 743217; active means well fitted inhibition curve with a large enough effect in the signal ratio in the repeat runs, not every such curve was filed as active; the % refers to the signal ratio)
Procedure, shortened: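 Antagonist mode: chenodeoxycholic acid at 50 uM final stimulates a UAS-driven beta-lactamase reporter in HEK 293T FXR-bla cells during 16 h, 37C compound exposure. Read-out is FRET substrate fluorescence after 2 h at room temperature.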

[11] = biological target: Bile acid receptor (Homo sapiens) (UniProt Q96RI1); experiment: qHTS assay to identify small molecule agonists of the farnesoid-X-receptor (FXR) signaling pathway (AID 743220; active means well fitted activation curve with a large enough effect in the signal ratio in the repeat runs, not every such curve was filed as active; the % refers to the signal ratio)
Procedure, shortened: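 FXR-UAS-bla HEK 293T cells carrying a UAS-driven beta-lactamase reporter were plated for 5 h at 37C/5% CO2, then exposed to DMSO-dissolved Tox21 10K compounds for 16 h at 37C. A LiveBLAzer B/G FRET substrate was loaded for 2 h at room temperature before fluorescence reading.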

[12] = qHTS assay to identify small molecule antagonists of the farnesoid-X-receptor (FXR) signaling pathway - cell viability counter screen (AID 743221; active means well fitted cell-killing curve with a large enough effect in the repeat runs, not every such curve was filed as active; further: nearly all actives have a fitted effect of over 50% in size)
Procedure, shortened: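 After a 5 h settling period, FXR-bla HEK 293T cells receive compound and chenodeoxycholic acid (50 uM final) and incubate 16 h at 37 C; CellTiter-Glo luminescence, read after 30 min at room temperature, reports cell viability.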

[13] = biological target: Vitamin D3 receptor (Homo sapiens) (UniProt P11473); experiment: qHTS assay to identify small molecule agonists of the vitamin D receptor (VDR) signaling pathway (AID 743222; calls by dose curve)
Procedure, shortened: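 Agonist mode, beta-lactamase reporter: fluorescence from LiveBLAzer B/G FRET substrate (2 h, room temperature) read after 16 h compound treatment at 37 C of VDR-bla cells, which were pre-incubated 4 h after seeding.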

[14] = biological target: Vitamin D3 receptor (Homo sapiens) (UniProt P11473); experiment: qHTS assay to identify small molecule antagonists of the vitamin D receptor (VDR) signaling pathway (AID 743223; active means well fitted inhibition curve with a large enough effect in the signal ratio in the repeat runs, not every such curve was filed as active; the % refers to the signal ratio)
Procedure, shortened: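 Reporter line VDR-bla; stimulus 1alpha,25-(OH)2 vitamin D3, 3 nM final; compound co-addition, 16 h 37C/5% CO2; LiveBLAzer B/G substrate 2 h RT; fluorescence intensity.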

[15] = qHTS assay to identify small molecule agonists of the vitamin D receptor (VDR) signaling pathway - cell viability counter screen (AID 743224); further: series mostly up to about 63 µM; nearly all actives have a fitted effect of over 50% in size
Procedure, shortened: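 Counter screen run in the same wells as the VDR-bla reporter assay: CellTiter-Glo luminescence, 30 min at room temperature, after 16 h compound treatment at 37C of cells pre-plated for 4 h.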

[16] = qHTS assay for small molecule agonists of the antioxidant response element (ARE) signaling pathway (AID 743202; active means well fitted activation curve with a large enough effect in the signal ratio in the repeat runs, not every such curve was filed as active; the % refers to the signal ratio)
Procedure, shortened: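 After 16 hours of compound treatment at 37 C, HepG2 cells with a stably integrated ARE-driven beta-lactamase reporter were loaded 2 hours at room temperature with LiveBLAzer B/G FRET substrate and fluorescence intensity measured.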

[17] = qHTS assay for small molecule activators of the heat shock response signaling pathway - cell viability counter screen (AID 743209); further: nearly all actives have a fitted effect of over 50% in size
Procedure, shortened: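 Cytotoxicity counter screen run in the same wells as the heat-shock bla reporter assay: HeLa HSE-bla cells, 5 h compound exposure at 37 C, viability read by CellTiter-Glo luminescence.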

[18] = qHTS assay to identify small molecule agonists of the farnesoid-X-receptor (FXR) signaling pathway - cell viability counter screen (AID 743218); further: nearly all actives have a fitted effect of over 45% in size
Procedure, shortened: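 Viability counter screen in the same wells: CellTiter-Glo luminescence, 30 min room-temperature incubation, measured after the beta-lactamase read. Cells were GeneBLAzer FXR-UAS-bla HEK 293T, compound-treated 16 h at 37C.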

[19] = biological target: Peroxisome proliferator-activated receptor delta (Homo sapiens) (UniProt Q03181); experiment: qHTS assay to identify small molecule antagonists of the peroxisome proliferator-activated receptor delta (PPARd) signaling pathway (AID 743215; active means well fitted inhibition curve with a large enough effect in the signal ratio in the repeat runs, not every such curve was filed as active; the % refers to the signal ratio;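 further: cells stimulated with agonist L165041 at 300 nM final during compound exposure; series mostly up to about 62 µM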)
Procedure, shortened: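 Agonist L165041 (300 nM final) added with compound to PPARd-bla HEK293H UAS-bla reporter cells; 17 h incubation at 37 C. Read-out: LiveBLAzer FRET substrate, 2 h at room temperature, fluorescence intensity.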

[20] = biological target: Peroxisome proliferator-activated receptor gamma (Homo sapiens) (UniProt P37231); experiment: qHTS assay to identify small molecule antagonists of the peroxisome proliferator-activated receptor gamma (PPARg) signaling pathway (AID 743191; calls by dose curve; further: series mostly up to about 63 µM; nearly all actives have a fitted effect of over 30% in size)
Procedure, shortened: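 Beta-lactamase reporter under UAS control in HEK293H PPARg-bla cells; compound treatment 17 h at 37C. Read-out: fluorescence intensity after 1 h room-temperature incubation with LiveBLAzer B/G FRET substrate.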

Measured: Potency

Sequence of Aryl hydrocarbon receptor (Homo sapiens) (P35869 whole entry, looked up): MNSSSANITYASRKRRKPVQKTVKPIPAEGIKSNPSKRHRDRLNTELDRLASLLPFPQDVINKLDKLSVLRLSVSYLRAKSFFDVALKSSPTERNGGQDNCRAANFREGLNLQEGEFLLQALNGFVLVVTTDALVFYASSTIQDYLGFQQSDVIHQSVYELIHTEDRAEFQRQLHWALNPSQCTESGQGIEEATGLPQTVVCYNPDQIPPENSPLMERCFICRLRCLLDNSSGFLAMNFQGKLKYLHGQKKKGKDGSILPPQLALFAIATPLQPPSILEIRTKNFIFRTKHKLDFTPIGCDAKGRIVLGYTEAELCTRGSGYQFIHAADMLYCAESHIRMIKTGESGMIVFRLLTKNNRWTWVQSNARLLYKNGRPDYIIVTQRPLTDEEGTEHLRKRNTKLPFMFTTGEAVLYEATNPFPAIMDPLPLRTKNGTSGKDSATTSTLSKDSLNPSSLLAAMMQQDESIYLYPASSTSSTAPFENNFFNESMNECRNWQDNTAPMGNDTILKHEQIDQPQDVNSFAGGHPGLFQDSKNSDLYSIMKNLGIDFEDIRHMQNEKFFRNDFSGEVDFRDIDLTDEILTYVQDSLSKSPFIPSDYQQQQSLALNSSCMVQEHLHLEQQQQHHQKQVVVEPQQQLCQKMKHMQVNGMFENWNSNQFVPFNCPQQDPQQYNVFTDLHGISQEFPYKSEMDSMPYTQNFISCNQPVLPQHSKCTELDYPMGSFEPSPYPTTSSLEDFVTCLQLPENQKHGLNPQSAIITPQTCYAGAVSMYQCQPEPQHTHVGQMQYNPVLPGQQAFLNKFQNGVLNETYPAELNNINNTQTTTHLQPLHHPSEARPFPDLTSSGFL
Sequence of Peroxisome proliferator-activated receptor gamma (Homo sapiens) (P37231 whole entry, looked up): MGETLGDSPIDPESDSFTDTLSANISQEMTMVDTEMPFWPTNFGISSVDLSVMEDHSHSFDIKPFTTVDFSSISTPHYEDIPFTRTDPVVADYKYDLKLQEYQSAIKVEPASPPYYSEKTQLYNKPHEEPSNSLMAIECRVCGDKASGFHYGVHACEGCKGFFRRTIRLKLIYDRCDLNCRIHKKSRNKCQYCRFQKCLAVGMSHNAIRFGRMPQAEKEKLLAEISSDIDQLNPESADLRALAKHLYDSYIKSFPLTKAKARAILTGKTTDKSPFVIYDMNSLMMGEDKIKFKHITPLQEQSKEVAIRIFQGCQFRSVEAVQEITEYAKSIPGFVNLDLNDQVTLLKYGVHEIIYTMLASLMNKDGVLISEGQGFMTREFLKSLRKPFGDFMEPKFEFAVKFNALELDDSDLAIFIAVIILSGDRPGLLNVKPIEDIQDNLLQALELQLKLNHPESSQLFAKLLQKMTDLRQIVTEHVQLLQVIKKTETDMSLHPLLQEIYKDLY
Sequence of Peroxisome proliferator-activated receptor delta (Homo sapiens) (Q03181 whole entry, looked up): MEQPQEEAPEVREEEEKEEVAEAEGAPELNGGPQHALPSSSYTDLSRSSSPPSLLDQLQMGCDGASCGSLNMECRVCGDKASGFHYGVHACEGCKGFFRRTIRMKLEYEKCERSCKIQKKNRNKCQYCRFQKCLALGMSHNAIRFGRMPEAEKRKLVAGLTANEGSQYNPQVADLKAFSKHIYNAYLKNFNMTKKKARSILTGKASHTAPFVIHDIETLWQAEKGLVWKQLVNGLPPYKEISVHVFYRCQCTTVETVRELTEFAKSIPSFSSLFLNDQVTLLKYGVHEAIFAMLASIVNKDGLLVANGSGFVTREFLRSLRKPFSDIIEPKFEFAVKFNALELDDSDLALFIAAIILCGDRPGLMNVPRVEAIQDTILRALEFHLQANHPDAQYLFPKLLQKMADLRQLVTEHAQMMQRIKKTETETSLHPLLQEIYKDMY
Sequence of Bile acid receptor (Homo sapiens) (Q96RI1 whole entry, looked up): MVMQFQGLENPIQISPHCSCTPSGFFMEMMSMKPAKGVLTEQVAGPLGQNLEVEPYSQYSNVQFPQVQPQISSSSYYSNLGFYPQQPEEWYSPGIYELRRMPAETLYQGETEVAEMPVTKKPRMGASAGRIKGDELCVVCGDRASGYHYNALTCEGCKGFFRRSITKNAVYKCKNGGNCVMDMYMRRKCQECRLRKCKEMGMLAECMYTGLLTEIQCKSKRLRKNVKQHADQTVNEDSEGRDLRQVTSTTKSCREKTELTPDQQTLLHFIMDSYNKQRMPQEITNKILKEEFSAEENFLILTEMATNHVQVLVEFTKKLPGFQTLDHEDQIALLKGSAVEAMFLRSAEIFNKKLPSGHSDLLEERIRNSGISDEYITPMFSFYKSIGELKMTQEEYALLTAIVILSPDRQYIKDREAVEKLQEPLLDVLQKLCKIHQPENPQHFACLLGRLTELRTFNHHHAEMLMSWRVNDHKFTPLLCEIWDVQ
Sequence of Vitamin D3 receptor (Homo sapiens) (P11473 whole entry, looked up): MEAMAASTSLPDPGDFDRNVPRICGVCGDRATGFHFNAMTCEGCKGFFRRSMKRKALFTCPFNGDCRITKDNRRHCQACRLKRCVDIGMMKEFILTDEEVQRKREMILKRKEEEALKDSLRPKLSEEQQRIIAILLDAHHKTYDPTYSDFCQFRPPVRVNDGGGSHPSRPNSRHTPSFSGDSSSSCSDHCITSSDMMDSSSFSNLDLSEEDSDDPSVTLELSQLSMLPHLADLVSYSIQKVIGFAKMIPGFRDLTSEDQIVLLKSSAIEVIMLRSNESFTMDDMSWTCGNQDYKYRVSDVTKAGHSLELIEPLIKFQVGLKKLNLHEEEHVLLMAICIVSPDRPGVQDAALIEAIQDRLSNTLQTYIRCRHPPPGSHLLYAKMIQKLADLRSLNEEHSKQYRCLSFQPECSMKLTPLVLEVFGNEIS

CCC(C)OC(=O)N1CCCCC1CCO (stereo not drawn)
inactive: [1] | [2] | [3] | [4] | [5] | [6] | [7] | [8] | [9] | [10] | [11] | [12] | [13] | [14] | [15]

Nc1ccn(C2CO[C@H](CO)O2)c(=O)n1 (stereo partly drawn)
inactive: [1] | [2] | [3] | [4] | [16] | [5] | [17] | [7] | [9] | [10] | [18] | [11] | [12] | [13] | [14] | [15]

CC1=CC(C)C(C=O)C(C)C1 (stereo not drawn)
inactive: [1] | [2] | [3] | [4] | [16] | [5] | [6] | [7] | [9] | [10] | [18] | [11] | [13] | [14]

CCOC(=O)Nc1ccc2c(c1)N(C(=O)CCN1CCOCC1)c1ccccc1S2
inactive: [1] | [2] | [3] | [4] | [5] | [17] | [6] | [7] | [8] | [9] | [19] | [18] | [13]

NS(=O)(=O)c1cc(C2(O)NC(=O)c3ccccc32)ccc1Cl (stereo not drawn)
inactive: [1] | [2] | [3] | [4] | [5] | [17] | [6] | [8] | [9] | [19] | [10] | [11] | [13] | [14]

COc1cc(CCC(C)=O)ccc1O
inactive: [1] | [2] | [3] | [4] | [5] | [17] | [6] | [7] | [8] | [9] | [19] | [10] | [18] | [11] | [12] | [13] | [14] | [15]

CCCCCCCCCCCl
inactive: [1] | [2] | [20] | [4] | [16] | [5] | [17] | [6] | [7] | [8] | [9] | [19] | [10] | [18] | [11] | [12] | [13] | [14]

Cc1cc(C)cc(OCC2CNC(=O)O2)c1 (stereo not drawn)
inactive: [1] | [2] | [20] | [4] | [16] | [5] | [17] | [6] | [8] | [9] | [10] | [18] | [11] | [12] | [13] | [14] | [15]

Cc1ncc(CSSCc2cnc(C)c(O)c2CO)c(CO)c1O
inactive: [1] | [2] | [20] | [16] | [5] | [7] | [8] | [9] | [19] | [10] | [18] | [11] | [12] | [13] | [14]

COc1ccc(COC=O)cc1
inactive: [1] | [2] | [3] | [5] | [17] | [7] | [8] | [9] | [10] | [18] | [11] | [12] | [15]

C#CC(O)C(CC)CCCC (stereo not drawn)
inactive: [1] | [2] | [20] | [16] | [5] | [17] | [6] | [7] | [9] | [18] | [12]

O=S(=O)(O)c1ccccc1O
inactive: [1] | [2] | [3] | [5] | [17] | [6] | [7] | [9] | [19] | [18] | [12] | [15]

O=C(O)/C=C/c1ccc(/C=C/C(=O)O)cc1
inactive: [1] | [2] | [20] | [5] | [17] | [6] | [7] | [8] | [9] | [19] | [12] | [15]
